From PubChem BioAssay
The list is not random: actives were taken first. Their share in the collection is about 19%.
TDP1 cell CPT = growth inhibition of DT40 Tdp1-/-;hTDP1 cells with camptothecin (screen for TDP1 inhibitors); chicken DT40 Tdp1-/-;hTDP1 cells + 20 nM CPT, ATP luminescence, 48 h; Potency, µM (top dose mostly 46.2 µM), for the others: at the top dose activity change, negative = growth inhibition, usual class: inhibitors; actives 12% (n = 420,000); further: potency means the concentration at half of the fitted maximal effect; nearly all actives have a fitted effect of over 55% in size
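Chicken DT40 Tdp1-/- cells complemented with human TDP1, 400 cells/well, exposed to compounds plus 20 nM camptothecin for at least 48 h at 37 C; viability read as ATP content by CellTiter-Glo luminescence.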
HT1080 IDH1KD tx = toxicity to HT-1080 IDH1 knockdown cells (counter line); actives 2% (n = 360,000); Potency, µM (series often up to 46.1 µM), without a hit: top-dose activity, negative = toxicity, usual class: cytotoxic; AID 686971; HT-1080 IDH1 knockdown viability, ATP luminescence, 48 h;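 further: potency means the concentration at half of the fitted maximal effect; 0% = DMSO wells and -100% = cell-free medium wells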
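IDH1KD HT-1080 cells, 750/well, RPMI + 5% FBS; compound pinned after 2 h settling; 48 h, 37 °C; CellTiter-Glo luminescence; % activity normalised to DMSO and no-cell wells; curves fitted, classed by r2 and efficacy.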
TDP1 cell noCPT = qHTS for Inhibitors of human tyrosyl-DNA phosphodiesterase 1 (TDP1): qHTS in cells in absence of CPT. DT40 Tdp1-/- hTDP1 cells, no CPT, ATP luminescence, 48 h. Potency, µM (titrated, usually from 46.2 µM), for inactives: top-dose activity change, negative = growth inhibition, most hits filed as inhibitors. actives 15% (n = 420,000). AID 686978, 2013; further: potency means the concentration at half of the fitted maximal effect; nearly all actives have a fitted effect of over 55% in size
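Luminescent ATP content (CellTiter-Glo) served as the growth readout. Knockout chicken DT40 cells expressing human TDP1 were exposed to compounds without camptothecin for a minimum 48 hr at 37 °C.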
IL1B secr inh = inhibitors of inflammasome signaling (IL-1 beta secretion). THP-1 LPS/ATP IL-1B secretion, AlphaLISA, 16 h; active compounds read low. activity change, % at 57.5 µM. actives 4.7% (n = 360,000); in the data active means activity change below about -50%; inconclusive means mostly about -30% to -49%
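Secreted IL-1B measured by AlphaLISA bead assay after 16 h compound exposure of THP-1 cells; compounds (final up to 57.5 uM) added 1 h before LPS (250 ng/mL) and ATP (1.25 mM) stimulation; lower signal means less secretion.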
HT1080NT lethal = kills 2HG-producing HT-1080-NT fibrosarcoma cells; HT-1080-NT fibrosarcoma viability, CellTiter-Glo ATP luminescence, 48 h; Potency, µM (top dose mostly 46.1 µM), without a hit: at the highest dose activity, negative = less viability, hits mostly cytotoxic; actives 1.6% (n = 360,000);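 further: NT is the 2HG producing partner of a matched IDH1 knockdown line; potency means the concentration at half of the fitted maximal effect; 0% = DMSO-treated cells and -100% = media-only wells without cells; nearly all actives have a fitted effect of over 55% in size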
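Luminescent CellTiter-Glo readout after 48 hours of compound exposure at 37 degrees C defined viability of HT-1080-NT cells. Activity was normalized to DMSO wells and cell-free media wells; concentration-response curves were fitted and assigned curve classes.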
ELG1 repair inh = ELG1-dependent DNA repair inhibition; Potency, µM (top dose mostly 46.1 µM), for the others: at the top dose activity change, negative = inhibition, actives largely listed as inhibitors; actives 2.3% (n = 330,000); HEK293T ELG1-luciferase reporter, luminescence, 16 h; DNA damage induced by 5-fluorouridine; further: potency means the concentration at half of the fitted maximal effect; nearly all actives have a fitted effect of over 55% in size
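Luminescence from the luciferase reporter, measured 30 min after ONE-Glo reagent at room temperature, was the read-out. Beforehand, 2,000 cells per well were exposed for 16 hr at 37 °C to 5-fluorouridine together with compound or vehicle.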
The depositor's hits bear a star; ? = inconclusive; . = no result shown; ! = a repeat was not active; [ ] = another dose, or the depositor's remark. Unless noted, the call rests on the fitted dose curve; in most records, active means well fitted curve in the direction sought with a large enough effect; inconclusive means small, poorly fitted or top-dose-only effect, or another doubt; inactive means no such curve, though single readings can be large; an effect the other way counts as inactive or inconclusive. Unless noted, on the % scale 0 is the no-effect control and ±100 the full control effect.

SMILES	TDP1 cell CPT	HT1080 IDH1KD tx	TDP1 cell noCPT	IL1B secr inh	HT1080NT lethal	ELG1 repair inh
COC(=O)c1cc(C)nc(Nc2nc(C(N)Cc3ccc(F)cc3)cs2)n1 (stereo not drawn)	?	4.1%	-25.0%	-9.9	-4.1%	.
COc1ccc(F)c(CN2CCOc3ccc(CN4CCCCC4CO)cc3C2)c1 (stereo not drawn)	-1.0%[9.04 µM]	.	-18.6%	.	.	.
CC(C)CN1C(=O)CSCC1(C)C(=O)NC(C)C (stereo not drawn)	30.6%	-5.1%	4.2%	-67.9*	4.4%	.
COc1ccc(-n2c(SCc3nc(-c4ccc(C)cc4)no3)nnc2-c2ccncc2)cc1	-18.9%	.	-40.5%	.	.	.
CN(C)c1nc(NC(C)(C)C)nc(NC(C)(C)C)n1	?	-0.5%	20.6µM*	24.0	-3.1%	14.4%
Cc1ccc(C(=O)NCCNC(=O)COc2ccc(C)c(C)c2)cn1	7.1%	-3.0%	8.4%	35.7	-1.3%	-3.4%
CC(=O)c1ccc(N2CCN(c3ccc4cc(S(=O)(=O)N5CCC(C)CC5)ccc4n3)CC2)cc1	?	7.9%	7.31µM*!	14.4	5.3%	2.6%
CCCCCCCCCCCCCC(=O)Nc1ccc(/C=C/c2ccnc3ccccc23)cc1	11.2µM*	.	17.8µM*	.	.	.
Cc1ccc(CNC(=O)c2ccc3nc(N4CCCCC4)sc3c2)cc1	-25.0%	.	-19.4%	.	.	.
CNC(=O)Cn1cc(S(=O)(=O)Cc2ccccc2F)c2ccccc21	-4.6%	.	?	.	.	.
CCOc1ccccc1CNC(=O)C1CCN(c2nc3ccccc3o2)CC1	18.4µM*	-1.7%	?	?	-1.9%	7.1%
Cc1cccc(NC(=O)CNC(=O)c2ccc(S(=O)(=O)NCc3ccco3)cc2)c1C	-9.5%	-1.1%	-21.0%	-21.8	-4.9%	.
Cn1nnnc1SCCCNCc1cc(Cl)ccc1OCc1ccccc1F	20.6µM*	.	8.2µM*	.	.	.
CCOc1ccc(N(CC(=O)NCC2CCCO2)S(=O)(=O)c2ccc(SC)cc2)cc1 (stereo not drawn)	12.6µM*	12.2%	-11.8%	-5.7	-0.6%	5.0%
COc1cc(CN2CCC3(CCC(CNC(=O)c4ccco4)O3)CC2)cc(OC)c1 (stereo not drawn)	-1.1%	.	-22.3%	.	.	.
COc1cc(-c2ccno2)ccc1S(=O)(=O)N1CCN(c2ccc(F)cc2)CC1	?	.	7.31µM*	.	.	.
CCCCC(Nc1ncnc2ccccc12)C(=O)O (stereo not drawn)	-6.3%	3.0%	-14.5%	0.0	1.1%	-11.2%
COc1ccc(C2CC(=O)Nc3c2c(C)nn3-c2nncc(-c3ccc(C)cc3)n2)c(OC)c1OC (stereo not drawn)	11.6µM*	.	6.51µM*	.	.	.
COc1cc(NC(=O)Cn2c(=O)n(-c3cccc(C)c3)c(=O)c3c(C)c(C)sc32)cc(OC)c1	20.6µM*	-27.8%	-29.5%	-5.5	-13.2%	0.4%
Cc1c(Cl)cccc1NC(=O)CCN1CCC(C(N)=O)CC1	-19.5%	-0.4%	13.0%	0.7	-0.8%	-3.0%
O=C(NCc1ccccc1)C(c1ccccc1)N(Cc1ccc2c(c1)OCO2)C(=O)Cc1cccs1 (stereo not drawn)	?	-27.6%	23.1µM*	-26.2	-18.1%	16.4µM*
Cc1onc(-c2c(F)cccc2Cl)c1C(=O)Nc1ccccc1N1CCOCC1	?	-12.9%	23.1µM*	-16.6	-11.0%	?
CCCN1CCN(CCCNC(=O)c2ccc3c(=O)n(CCc4ccccc4)c(=O)[nH]c3c2)CC1	?	5.9%	?	12.1	4.6%	-18.0%
CCc1ccccc1NC(=O)CN(C)S(=O)(=O)c1cccc2nsnc12	?	.	1.2%	.	.	.
CCCCN(C(=O)c1cc(-c2ccc(F)cc2)nc2ccccc12)c1c(N)n(CCCC)c(=O)[nH]c1=O	?	-2.0%	?	-69.7*	-4.2%	?
SMILES	TDP1 cell CPT	HT1080 IDH1KD tx	TDP1 cell noCPT	IL1B secr inh	HT1080NT lethal	ELG1 repair inh
CSc1ccc(Cn2c(C)c(C(=O)NCc3cccs3)sc2=O)cc1	?	-26.5%	23.1µM*	.	-23.6%	.
O=C(C1CCC1)N1CCC(c2nc3c(nnn3Cc3c(F)cccc3Cl)c(=O)[nH]2)CC1	-26.0%	?	?	?	-12.3%	?
Cc1ccc(NC(=O)c2cccc(S(=O)(=O)N3CCN(c4ccccc4)CC3)c2)nc1	20.6µM*	-23.3%	20.6µM*	-28.7	-19.7%	?
COC(=O)[C@H](Cc1ccccc1)NC(=O)Cn1cnc2c(NCc3ccccc3)ncnc21	3.3%	-0.8%	?	?	-1.6%	2.0%
O=C(c1cc(-c2ccccc2)n[nH]1)N1CCc2c([nH]c3ccccc23)C1c1ccccn1 (stereo not drawn)	18.4µM*	?	20.6µM*	-64.7*	?	?
Oc1ccccc1CNc1cnc2ccccc2c1	23.1µM*	-22.0%	23.1µM*	-10.8	-26.2%	?
Cc1ccccc1-c1cc(C(=O)NCC2CC2)nn1CC1CC(c2cccc([N+](=O)[O-])c2)=NO1 (stereo not drawn)	?	-14.4%	16.4µM*	-20.5	-10.6%	?
C1CNCCNCCCNCCNC1	.	.	.	.	.	0.0%
O=C(Nc1cccnc1)c1ccc(Cl)c(S(=O)(=O)N2CCCC2)c1	-27.3%	-1.4%	-22.8%	28.9	10.6%	?
N#Cc1cccc(C(=O)C(=O)N2CCN(c3ccccc3)CC2)c1	-21.6%	10.7%	-23.2%	-2.2	16.1%	.
CCOc1ccc(S(=O)(=O)NCc2ccccc2OC)cc1	-11.4%	-0.5%	-26.5%	12.3	-15.4%	-14.1%
O=c1[nH]c2cc3ccccc3cc2nc1-c1nnnn1C1CCCC1	5.17µM*	16.4µM*	3.66µM*	0.0	?	.
CCOc1c(Cl)cc(CNCC(C)C)cc1OC	-0.7%	-2.1%	-20.4%	4.4	-4.7%	12.0%
C/C(CC(=O)NCc1ccc(F)cc1)=N\NC(N)=S	-1.4%	-2.9%	-25.1%	-18.1	-3.8%	-9.3%
COc1ccc(CNC(=O)C2CCN(S(=O)(=O)c3ccc(F)cc3)CC2)cc1	-29.8%	.	-23.9%	.	.	.
